The source of these data is PubChem BioAssay.

As a reminder, the inhibition is the change of the read-out against control, counted positive when it falls.

Test [1] in a line: NFkB reporter suppression in cystic fibrosis bronchial cells – cell-based, uHTS hits, panel, cytotoxicity readout, dose response (AID 624344). As to conditions: CF bronchial epithelial cells, PAF-induced NFkB reporter inhibition, with PAF, run 1; at 79 µM (top of the series) unless noted.
Assay in test [2]: as above
As to conditions: CF bronchial epithelial cells, PAF-induced NFkB reporter inhibition, with PAF, run 2; at 79 µM (top of the series) unless noted.

On to `CC(=O)Nc1ccc(S(=O)(=O)N2c3ccccc3C(C)=CC2(C)C)cc1`, for which the inhibition in test [1] is 93.9%; in test [2], 56.4%.
Turning to `CC1CCc2sc3ncnc(N4CCOCC4)c3c2C1` (stereo unspecified), the inhibition turned out to be 112% in test [1] and 101% in test [2].
As for `COc1ccc(C2CNC(=O)C2)cc1OC1CCCC1` (stereo unspecified), the inhibition in test [1] was found to be 84.8%; in test [2], 81.6%.
Consider `CCOc1cc2c(cc1O)C(=NO)CC1C2CCC2(C)C(O)CCC12` (stereo unspecified), for which the inhibition in test [1] came to 103%; in test [2] it was 112%.
For `CC1CCc2c(sc3ncnc(N4CCOCC4)c23)C1` (stereo unspecified), the inhibition in test [1] amounted to 114%; in test [2], 101%.
With `c1cncc(-c2ccc3ncnc(NCc4ccc5c(c4)OCO5)c3c2)c1`, the inhibition was determined as 112% in test [1] and 101% in test [2].
Turning to `O=C(Nc1ccc2c(c1)OCCO2)c1cc(-c2ccccn2)nc2ccc(Br)cc12`, the inhibition in test [1] came to 6.4%; in test [2], 68.9%.
As for `COc1cccc(-c2cc(NC=O)c3ncc(-c4ccc(C(C)=O)cc4)n3c2)c1`, the inhibition in test [1] was determined as 84.6%; in test [2], 93.6%.
As for `O=Nc1c(O)n(Cc2c(Cl)cccc2Cl)c2ccccc12`, the inhibition in test [1] is 103%; in test [2], 115%.
The corresponding values for `Cc1ccsc1CN(C)c1ncnc2ccc(-c3ccoc3)cc12` are 91.6% and 93.8%.
Regarding `Cc1cccc(N2CCN(C(=O)CCn3c(=S)[nH]c4cc5c(cc4c3=O)OCO5)CC2C)c1` (stereo unspecified), the inhibition came out at 109% in test [1] and 93.9% in test [2].
Take `CCC(=O)Nc1nc(C)c(-c2csc(Nc3cccc(O)c3)n2)s1`: the inhibition in test [1] was determined as 95.9%; in test [2] it was 104%.
The like results for `C[C@H](CO)N1C[C@H](C)[C@@H](CN(C)C(=O)Nc2ccc3c(c2)OCO3)Oc2c(NC(=O)Nc3ccc(C(F)(F)F)cc3)cccc2C1=O` were, in that order, 113% and 105%.
In the case of `Cc1cc(C)nc(Sc2ncnc(N)c2[N+](=O)[O-])n1`, the inhibition in test [1] worked out at 96.2%; in test [2], 88.9%.
Consider `c1cnc2ccc(-n3ccnc3)cc2c1`, for which the inhibition in test [1] turned out to be 115%; in test [2], 102%.
The like results for `O=C(Oc1ccc(F)cc1C(=O)/C=C/c1cccs1)c1cccc([N+](=O)[O-])c1` were, in that order, 49.3% and 40.3%.
For the compound `COc1ccc(-c2cc(=O)oc3c(C)c(O)ccc23)cc1`, the inhibition is 94.8% in test [1] and 101% in test [2].
Turning to `NC(=O)c1nsc(C(=O)N(c2ccccc2)C(C(=O)NCc2ccc(F)cc2)c2ccc(O)cc2)c1N` (stereo unspecified), the inhibition in test [1] was found to be 102%; in test [2], 108%.
In the case of `CCCCCc1cc(O)c2c(C)cc(=O)oc2c1`, the inhibition was found to be 112% in test [1] and 99.4% in test [2].
In the case of `CC(=O)Oc1c(Cl)cc(N(C(C)=O)S(=O)(=O)c2ccccc2)c2ccccc12`, the inhibition in test [1] came to 89.7%; in test [2] it was 108%.
The like results for `O=C(Nc1cccc(Cl)c1)Nc1csc([N+](=O)[O-])c1` were, in that order, 114% and 97.5%.
Regarding `COCCNc1nc(Oc2cncc(Cl)c2)c2sccc2n1`, the inhibition in test [1] stood at 100%; in test [2], 115%.
In the case of `Cc1c(Cl)cccc1NC(=O)CSc1nc2ncc(Cl)cc2[nH]1`, the figures for the inhibition in test [1] and in test [2] were 98.5% [at 19.8 µM] and 98.7%, respectively.
Regarding `Fc1ccccc1-c1csc(=Nc2cccnc2)n1CCCn1ccnc1`, the results for the inhibition in test [1] and in test [2] were 116% and 94.9%, respectively.
Consider `COc1ccc2cc3c(N)nn(C(=O)c4ccc(F)cc4)c3nc2c1`, for which the results for the inhibition in test [1] and in test [2] were 90% and 96.1%, respectively.
The corresponding values for `Cc1ccc(NC(=O)c2nc[nH]c2C(=O)NCCCNC(=O)c2[nH]cnc2C(=O)Nc2ccc(C)cc2)cc1` are 108% and 95.2%.
On to `COC(=O)C1=C(C(=O)OC)[C@@H]2N(Cc3ccccc3)c3ccccc3[C@@]23C[C@@H](C(=O)OC)N(C(=O)c2ccc(Br)cc2)C3=N1`, for which the inhibition is 101% in test [1] and 110% in test [2].
As to `CCN(CC(=O)Nc1ccc(OC)cc1)C(=O)c1cc(-c2cccs2)nn1-c1ccccc1`, the inhibition in test [1] was 99.6%; in test [2] it was 98.4%.
As to `C[C@H](O)[C@@H]1CN2CCc3c([nH]c4ccc(-c5ccc6c(c5)OCO6)cc34)[C@@H]2C[C@@H]1N(C)C(=O)Nc1ccc(F)cc1`, the figures for the inhibition in test [1] and in test [2] were 99.8% and 107%, respectively.
With `O=c1cc(-c2ccccc2Cl)oc2cc(O)cc(O)c12`, the inhibition in test [1] stood at 85.2%; in test [2], 93.7%.
The like results for `COC(=O)N1C(=O)[C@@](c2ccc(OC)cc2)(C(C)C)N1C(=O)OC` were, in that order, 101% and 102%.
In the case of `CC1(Cc2cccc(F)c2)C(=O)Nc2ccc(-c3cccnc3)cc21` (stereo unspecified), the inhibition in test [1] came to 112%; in test [2] it was 98.2%.
Take `CCN1CCN(Cc2ccc(NC(=O)c3ccc(C)c(NC(=O)c4cccc5[nH]ccc45)c3)cc2C(F)(F)F)CC1`: the inhibition in test [1] came to 84.6%; in test [2] it was 77.6%.
Regarding `Cc1c(O)ccc2c(-c3ccccc3)cc(=O)oc12`, the inhibition in test [1] was found to be 105%; in test [2], 114%.
As for `O=[N+]([O-])C1C(c2ccccc2)C12c1ccccc1-c1ccccc12` (stereo unspecified), the results for the inhibition in test [1] and in test [2] were 99.1% and 106%, respectively.
For the compound `O=C(c1ccccc1)C1OC1C(=O)c1ccccc1` (stereo unspecified), the inhibition came out at 101% in test [1] and 109% in test [2].
`C=C1C(=O)O[C@@]23[C@H]1CC[C@@H](C)[C@@H]2CC[C@@]1(C)O[C@@H]31`: the inhibition in test [1] worked out at 113%; in test [2], 105%.
Regarding `Cc1ccc(-c2cc(C(=O)N(C)Cc3cnn(C)c3C)c3cc(Br)ccc3n2)cc1`, the figures for the inhibition in test [1] and in test [2] were 109% and 102%, respectively.
As to `O=[N+]([O-])c1cccc(/C=N/Nc2cc(N3CCOCC3)ncn2)c1`, the inhibition in test [1] came to 116%; in test [2], 102%.
On to `COc1ccc(-c2oc3ccc(-c4ccc5c(c4)OCO5)cc3c2C#CC2(O)CCCCC2)cc1`, for which the inhibition was found to be 101% in test [1] and 91.6% in test [2].
The corresponding values for `COc1ccc(CN(C(=O)CSc2nnc(-c3c[nH]c4ccccc34)o2)c2ccc(F)cc2)cc1OC` are 101% and 103%.
On to `Cc1ncc(CO)c2c1Oc1nc(-c3ccccc3F)nc(SCC(=O)N(C)c3ccccc3)c1C2`, for which the values for the inhibition in test [1] and in test [2] were 105% and 102%, respectively.
As to `O=C1NC(c2cccc3ccccc23)Nc2ccc(Cl)cc21` (stereo unspecified), the results for the inhibition in test [1] and in test [2] were 61.5% and 99.9%, respectively.
